Each structure is given as a SMILES string. Results filed as inconclusive are left out. A number with no mark means an inactive call. Calls of active or inactive are those of the source. Calls follow the shape of the dose curve; as a rule, active = well fitted curve in the direction sought with a large enough effect in the repeat runs; inconclusive = weak or mixed curves; inactive = no such curve, though single readings can be large; an effect the other way counts as inactive or inconclusive.
% is scaled to controls: 0 for no effect and ±100 for the full control effect.
Also: nearly all actives have a fitted effect of over 50% in size.

Chain of Voltage-gated inwardly rectifying potassium channel KCNH2 (Homo sapiens) (Q12809 whole entry, looked up): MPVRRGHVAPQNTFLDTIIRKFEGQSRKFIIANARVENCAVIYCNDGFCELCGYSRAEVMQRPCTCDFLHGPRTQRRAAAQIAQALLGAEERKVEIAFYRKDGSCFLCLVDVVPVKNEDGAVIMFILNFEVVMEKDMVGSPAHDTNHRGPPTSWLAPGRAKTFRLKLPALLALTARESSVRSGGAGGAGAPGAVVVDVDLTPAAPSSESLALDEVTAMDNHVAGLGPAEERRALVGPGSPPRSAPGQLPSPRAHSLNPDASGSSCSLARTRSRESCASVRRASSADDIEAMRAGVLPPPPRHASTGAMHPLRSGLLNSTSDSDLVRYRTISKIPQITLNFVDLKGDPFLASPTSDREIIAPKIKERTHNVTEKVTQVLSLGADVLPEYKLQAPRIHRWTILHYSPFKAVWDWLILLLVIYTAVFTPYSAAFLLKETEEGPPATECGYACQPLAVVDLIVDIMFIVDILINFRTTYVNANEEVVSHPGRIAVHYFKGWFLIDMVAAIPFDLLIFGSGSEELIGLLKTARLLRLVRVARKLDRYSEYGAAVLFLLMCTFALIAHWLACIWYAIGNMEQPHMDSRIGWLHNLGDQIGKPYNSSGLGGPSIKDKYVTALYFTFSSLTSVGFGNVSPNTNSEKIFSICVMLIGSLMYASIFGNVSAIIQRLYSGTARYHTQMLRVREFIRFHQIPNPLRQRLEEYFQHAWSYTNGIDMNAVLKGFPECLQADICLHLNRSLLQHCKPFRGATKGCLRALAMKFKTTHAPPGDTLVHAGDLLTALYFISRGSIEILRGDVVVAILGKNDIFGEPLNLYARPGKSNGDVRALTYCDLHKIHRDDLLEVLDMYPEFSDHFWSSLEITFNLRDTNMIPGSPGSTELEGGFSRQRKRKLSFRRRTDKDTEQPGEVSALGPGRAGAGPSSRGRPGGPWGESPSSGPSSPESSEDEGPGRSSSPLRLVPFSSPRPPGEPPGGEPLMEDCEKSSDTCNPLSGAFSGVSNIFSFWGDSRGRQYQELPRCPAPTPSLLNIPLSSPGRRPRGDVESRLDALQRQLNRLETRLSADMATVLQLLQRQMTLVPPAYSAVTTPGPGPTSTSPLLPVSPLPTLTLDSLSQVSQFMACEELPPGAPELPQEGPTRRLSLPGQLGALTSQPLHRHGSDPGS
Chain of Cytochrome P450 3A4 (Homo sapiens) (P08684 whole entry, looked up): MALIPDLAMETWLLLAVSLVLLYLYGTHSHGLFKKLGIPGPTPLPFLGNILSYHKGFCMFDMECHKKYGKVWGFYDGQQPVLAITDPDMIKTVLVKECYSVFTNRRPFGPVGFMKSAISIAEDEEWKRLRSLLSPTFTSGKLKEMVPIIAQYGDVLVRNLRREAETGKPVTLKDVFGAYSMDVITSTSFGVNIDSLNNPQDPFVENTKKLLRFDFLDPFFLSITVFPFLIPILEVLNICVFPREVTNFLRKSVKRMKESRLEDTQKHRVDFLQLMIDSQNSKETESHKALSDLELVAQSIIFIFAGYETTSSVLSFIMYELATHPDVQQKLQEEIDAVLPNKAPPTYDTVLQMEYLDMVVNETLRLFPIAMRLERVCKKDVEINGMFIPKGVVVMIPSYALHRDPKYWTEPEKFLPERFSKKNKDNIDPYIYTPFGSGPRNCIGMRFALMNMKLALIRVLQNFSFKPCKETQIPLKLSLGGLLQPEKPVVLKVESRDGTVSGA

One experiment addresses Voltage-gated inwardly rectifying potassium channel KCNH2 (Homo sapiens) (UniProt Q12809). The experiment can be described thus: Human Ether-a-go-go-Related Gene (hERG) channel small molecule antagonists: fluorescence cell-based qHTS assay (AID 1671200). Also: potency is read from the fitted curve at half-maximal effect.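 As to activity change, negative = inhibition: hERG-expressing U2OS cells given a thallium stimulus after FluxOR II dye loading.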 Conditions: hERG-U2OS cells, FluxOR thallium flux fluorescence; series mostly up to 76.8 µM; activity change, negative = inhibition: at the top concentration. Put shortly:
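Cell line hERG-U2OS; dye FluxOR II, 1 h RT dark; Tl+ stimulus; ex 480/em 540 nm, read each second for 2 min.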
(In general: The hERG channel carries a current that helps repolarise heart muscle cells.)
Turning to `CO[C@]12C[C@@H](COC(=O)c3cncc(Br)c3)CN(C)[C@@H]1Cc1cn(C)c3cccc2c13`, the Potency is 1.07 µM (active).

In the case of `N=C(N)c1ccccc1`, the “activity change, negative = inhibition” value was -3.95%.

`CCOC(C)(C)C`: the “activity change, negative = inhibition” value was 4.47%.

Regarding `CC1=CC(C)C(C=O)CC1` (stereo not drawn), the “activity change, negative = inhibition” value is 1.86%.

For `CCOc1ccc(C(=O)OCCN(CC)CC)cc1`, the “activity change, negative = inhibition” value is -20.7% [at 35.3 µM].

Take `NS(=O)(=O)c1cc2c(cc1Cl)NC(C1CC3C=CC1C3)NS2(=O)=O` (stereo not drawn): the “activity change, negative = inhibition” value is -14.3% [at 35.3 µM].

As for `NC(=O)Nc1ccccc1`, the “activity change, negative = inhibition” value is -0.648%.

Turning to `CC1(C)CO[C@@H](CC(=O)O)CN1`, the “activity change, negative = inhibition” value was 3.02% [at 35.3 µM].

Consider `O=c1n(CCO)c(=O)n(CCO)c(=O)n1CCO`, for which the Potency entry was “inactive”.

As to `O=C1NC(=O)[C@@]2(CCOc3ccc(F)cc32)N1`, the “activity change, negative = inhibition” value was -1.16% [at 35.3 µM].

`CC(C)c1cc2c(cc1S(=O)(=O)O)[C@@]1(C)CCC[C@@](C)(C(=O)O)[C@@H]1CC2`: the “activity change, negative = inhibition” value is 3.73% [at 35.3 µM].

For `C[N+](C)(C)CCCCCC[N+](C)(C)C`, the Potency entry is “inactive”.

As to `C1CN(CCOCCN2CCOCC2)CCO1`, the “activity change, negative = inhibition” value is -4.23%.

In the case of `OCCOc1ccc(OCCO)cc1`, the “activity change, negative = inhibition” value is 0.21%.

In the case of `NCCCNCCSP(=O)(O)O`, the activity change, negative = inhibition is -1.01% [at 6.97 µM].

As for `CCCCCSCCCCC`, the “activity change, negative = inhibition” value was -4.74%.

For the compound `CC1(C)C(O)C(C)(C)C1O` (stereo not drawn), the “activity change, negative = inhibition” value was -0.246%.

Take `Cn1c(N)c(N=O)c(=O)n(C)c1=O`: the “activity change, negative = inhibition” value is -4.9%.

`CCCCCOC(=O)CCCCC`: the “activity change, negative = inhibition” value is 10.6%.

For `CCOC(=O)c1cccc(N)c1`, the “activity change, negative = inhibition” value is 16.3% [at 35.3 µM].

With `CN1CCCC1`, the “activity change, negative = inhibition” value is 0.599%.

Turning to `CCCCCCOC(=O)CCCCC(=O)OCCCCCC`, the “activity change, negative = inhibition” value was -24.9%.

With `O=C(O)CCCl`, the “activity change, negative = inhibition” value is -9.43%.

`O=C1OC(=O)C2CCCCC12` (stereo not drawn): the “activity change, negative = inhibition” value was -14.9%.

`O=Cc1cccc([N+](=O)[O-])c1`: the “activity change, negative = inhibition” value was -9.33%.

Consider `CO/N=C(/C(=O)N[C@@H]1C(=O)N2C(C(=O)OCOC(=O)C(C)(C)C)=C(C)CS[C@H]12)c1csc(N)n1`, for which the “activity change, negative = inhibition” value is 1.12% [at 35.3 µM].

Turning to `C=CCCCCCCCCC=O`, the “activity change, negative = inhibition” value is 0.299%.

For the compound `NC(=O)c1ccc(N)cc1`, the “activity change, negative = inhibition” value is 3.77%.

In another experiment the target is Cytochrome P450 3A4 (Homo sapiens) (UniProt P08684). The experiment can be described thus: Cytochrome P450 Family 3 Subfamily A Member 4 (CYP3A4) small molecule antagonists: luciferase reporter qHTS assay (AID 1671201). Conditions: P450-Glo CYP3A4 enzyme, luciferin luminescence, 1 h; series mostly up to 115 µM; activity change, negative = inhibition: at the top concentration. Put shortly:
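Room-temperature assay throughout: 10 min compound–enzyme/substrate preincubation, 1 h reaction after NADPH regeneration solution, 20 min detection. Luciferin formed from proluciferin substrate is quantified by luminescence.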
For `COC(=O)c1c(Cl)c(Cl)c(C(=O)OC)c(Cl)c1Cl`, the Potency result was “inactive”.

Regarding `N=C(N)c1ccccc1`, the “activity change, negative = inhibition” value was 1.47%.

For the compound `CCOC(C)(C)C`, the “activity change, negative = inhibition” value is -0.783%.

As to `C[C@H](NC(CCc1ccccc1)C(=O)O)C(=O)N1CCC[C@H]1C(=O)O` (stereo partly drawn), the “activity change, negative = inhibition” value is 2.8% [at 52.9 µM].

For `CC1=CC(C)C(C=O)CC1` (stereo not drawn), the “activity change, negative = inhibition” value was 6.42%.

In the case of `CCOc1ccc(C(=O)OCCN(CC)CC)cc1`, the “activity change, negative = inhibition” value is 6.16% [at 52.9 µM].

Consider `NC(=O)Nc1ccccc1`, for which the “activity change, negative = inhibition” value was 6.01%.

Take `CC1(C)CO[C@@H](CC(=O)O)CN1`: the “activity change, negative = inhibition” value is 12% [at 52.9 µM].

Take `O=c1n(CCO)c(=O)n(CCO)c(=O)n1CCO`: the Potency entry was “inactive”.

With `O=C(CCCN1CCC(O)(c2cccc(C(F)(F)F)c2)CC1)c1ccc(F)cc1`, the “activity change, negative = inhibition” value was 37.5% [at 52.9 µM].

As for `O=C1NC(=O)[C@@]2(CCOc3ccc(F)cc32)N1`, the “activity change, negative = inhibition” value was 6.75% [at 52.9 µM].

As to `CC(C)c1cc2c(cc1S(=O)(=O)O)[C@@]1(C)CCC[C@@](C)(C(=O)O)[C@@H]1CC2`, the “activity change, negative = inhibition” value was 4.19% [at 52.9 µM].

As for `C[N+](C)(C)CCCCCC[N+](C)(C)C`, the Potency entry is “inactive”.

`C1CN(CCOCCN2CCOCC2)CCO1`: the “activity change, negative = inhibition” value was 0.619%.

For `OCCOc1ccc(OCCO)cc1`, the “activity change, negative = inhibition” value is 6.79%.

Turning to `NCCCNCCSP(=O)(O)O`, the activity change, negative = inhibition was 5.88% [at 10.5 µM].

Turning to `CCCCCSCCCCC`, the “activity change, negative = inhibition” value is 1.15%.

For `CC1(C)C(O)C(C)(C)C1O` (stereo not drawn), the “activity change, negative = inhibition” value is 6.63%.

Regarding `CCCN(CCC)CCc1cccc2c1CC(=O)N2`, the “activity change, negative = inhibition” value is 5.45% [at 52.9 µM].

On to `Cn1c(N)c(N=O)c(=O)n(C)c1=O`, for which the “activity change, negative = inhibition” value is -21.6%.

In the case of `CCCCCOC(=O)CCCCC`, the “activity change, negative = inhibition” value was 8.2%.

Turning to `CCOC(=O)c1cccc(N)c1`, the “activity change, negative = inhibition” value is -28.4% [at 52.9 µM].

As for `CN1CCCC1`, the “activity change, negative = inhibition” value is 5.85%.

For `CCCCCCOC(=O)CCCCC(=O)OCCCCCC`, the “activity change, negative = inhibition” value was 4.6%.

In the case of `O=C(O)CCCl`, the “activity change, negative = inhibition” value is 0.923%.

In the case of `O=C1OC(=O)C2CCCCC12` (stereo not drawn), the “activity change, negative = inhibition” value was 26.1%.

On to `NC(=O)c1cn(Cc2c(F)cccc2F)nn1`, for which the “activity change, negative = inhibition” value is 6.47% [at 52.9 µM].

For `O=Cc1cccc([N+](=O)[O-])c1`, the “activity change, negative = inhibition” value was -0.772%.

Take `NC(=O)COCCN1CCN(C(c2ccccc2)c2ccc(Cl)cc2)CC1` (stereo not drawn): the “activity change, negative = inhibition” value is -1.12% [at 52.9 µM].

As to `NC(=O)c1ccc(N)cc1`, the “activity change, negative = inhibition” value was 1.61%.

Source of the values: PubChem BioAssay (Tox21).
